Holding throughout (design): scale not given: direction of the effect not stated beside the values
Assay [1] has as its target Protein translocase subunit SecA (Escherichia coli (strain K12)) (UniProt P10408). Put plainly: Assay to Identify E. coli SecA ATPase Inhibitors. It is filed as functional. The note with it: 30 µM.
Assay [2] has as its target T1, Ubiquitin-activating enzyme e1, putative (Leishmania donovani (strain BPK282A1)) (UniProt E9BSI1).
T1 sequence (whole entry): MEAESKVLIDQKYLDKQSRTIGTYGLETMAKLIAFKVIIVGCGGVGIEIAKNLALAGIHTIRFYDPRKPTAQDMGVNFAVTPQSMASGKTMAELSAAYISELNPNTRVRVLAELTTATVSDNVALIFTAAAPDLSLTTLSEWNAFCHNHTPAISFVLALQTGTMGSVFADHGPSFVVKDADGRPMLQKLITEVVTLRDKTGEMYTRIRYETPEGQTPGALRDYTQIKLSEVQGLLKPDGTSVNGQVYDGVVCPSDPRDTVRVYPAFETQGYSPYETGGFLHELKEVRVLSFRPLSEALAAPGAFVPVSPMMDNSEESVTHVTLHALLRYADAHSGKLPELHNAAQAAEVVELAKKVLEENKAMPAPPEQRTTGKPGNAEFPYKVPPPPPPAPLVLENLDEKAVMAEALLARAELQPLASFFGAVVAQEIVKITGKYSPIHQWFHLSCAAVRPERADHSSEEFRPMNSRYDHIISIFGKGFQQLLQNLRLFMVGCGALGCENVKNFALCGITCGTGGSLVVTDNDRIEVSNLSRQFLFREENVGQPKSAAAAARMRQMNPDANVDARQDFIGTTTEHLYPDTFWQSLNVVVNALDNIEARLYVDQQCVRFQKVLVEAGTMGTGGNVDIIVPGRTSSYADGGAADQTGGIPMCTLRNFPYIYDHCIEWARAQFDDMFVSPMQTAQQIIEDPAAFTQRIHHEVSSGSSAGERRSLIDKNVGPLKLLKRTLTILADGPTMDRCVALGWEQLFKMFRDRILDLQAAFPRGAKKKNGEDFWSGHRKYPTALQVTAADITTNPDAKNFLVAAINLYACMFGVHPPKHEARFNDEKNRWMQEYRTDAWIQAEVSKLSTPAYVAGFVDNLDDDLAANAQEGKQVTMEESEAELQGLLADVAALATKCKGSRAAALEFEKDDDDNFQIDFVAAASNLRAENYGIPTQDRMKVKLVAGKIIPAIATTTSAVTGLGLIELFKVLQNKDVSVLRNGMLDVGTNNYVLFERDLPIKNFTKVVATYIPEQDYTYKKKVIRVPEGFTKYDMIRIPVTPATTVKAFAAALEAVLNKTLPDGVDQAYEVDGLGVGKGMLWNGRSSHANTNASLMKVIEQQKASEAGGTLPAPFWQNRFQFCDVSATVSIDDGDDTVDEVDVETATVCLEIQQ
Put plainly: Leishmania donovani Ubiquitin Activating Enzyme (LdE1). The class given is functional. The settings on record: 30 µM.

The target of assay [3] is AMP-activated protein kinase, AMPK (Homo sapiens) (UniProt P54646+O43741+P54619+Q9UGJ0+Q9Y478+Q13131+Q9UGI9). Put plainly: AMP-dependent Kinase enzyme assay. An in vitro enzyme assay that detects ADP turnover that is directly proportional to AMPK activity. This uses naive AMPK that is activated during the assay with MK-8722. The class given is functional. The settings on record: 30 µM.

The target in assay [4] is Sialic acid-binding Ig-like lectin 9 (Homo sapiens) (UniProt Q9Y336). Put plainly: Hs-Siglec9 ALPHAscreen SOP 20170721. The settings on record: 10 µM. Background: In Alpha technology, singlet oxygen from a donor bead excites a nearby acceptor bead.
Sialic acid-binding Ig-like lectin 9 (Homo sapiens), sequence (Q9Y336 whole entry): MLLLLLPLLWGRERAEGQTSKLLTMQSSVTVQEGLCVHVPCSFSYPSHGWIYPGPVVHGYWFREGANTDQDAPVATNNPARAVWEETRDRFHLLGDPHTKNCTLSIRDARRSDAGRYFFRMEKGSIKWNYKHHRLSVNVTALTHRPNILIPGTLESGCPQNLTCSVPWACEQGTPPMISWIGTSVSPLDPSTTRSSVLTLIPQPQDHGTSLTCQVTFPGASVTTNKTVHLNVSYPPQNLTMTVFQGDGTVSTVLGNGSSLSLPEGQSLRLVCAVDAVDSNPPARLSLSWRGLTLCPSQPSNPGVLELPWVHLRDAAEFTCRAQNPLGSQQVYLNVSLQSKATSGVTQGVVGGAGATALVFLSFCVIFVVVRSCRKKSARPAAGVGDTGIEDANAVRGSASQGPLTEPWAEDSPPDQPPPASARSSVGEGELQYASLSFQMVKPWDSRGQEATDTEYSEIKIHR
For assay [5], the system named is Trypanosoma cruzi. Put plainly: Trypanosoma cruzi phosphomannomutase and mannose-1-phosphate guanylyltransferase assay. It is filed as functional. The note with it: 10 µM.
In assay [6] the target is T2, Arginase-2, mitochondrial (Homo sapiens) (UniProt P78540).
T2 sequence (whole entry): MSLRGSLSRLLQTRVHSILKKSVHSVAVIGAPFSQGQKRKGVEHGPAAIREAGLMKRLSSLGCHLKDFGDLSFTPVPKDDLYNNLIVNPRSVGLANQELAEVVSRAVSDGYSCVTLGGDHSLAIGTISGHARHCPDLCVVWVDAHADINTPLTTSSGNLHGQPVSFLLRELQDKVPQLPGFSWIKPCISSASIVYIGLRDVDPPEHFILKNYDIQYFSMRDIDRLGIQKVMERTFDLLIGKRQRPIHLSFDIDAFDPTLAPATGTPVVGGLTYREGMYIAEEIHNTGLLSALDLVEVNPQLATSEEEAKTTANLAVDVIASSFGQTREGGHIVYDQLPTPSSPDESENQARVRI
In words: in vitro enzyme assay to detect the production of urea directly proportional to the activity of Arginase II. Also: in the data most compounds retested in dose-response had high values. It is filed as functional. The note with it: 33.3 µM.

Assay [7] concerns the target T3, Proteasome subunit beta (Trypanosoma cruzi) (UniProt O96673).
T3 sequence (whole entry): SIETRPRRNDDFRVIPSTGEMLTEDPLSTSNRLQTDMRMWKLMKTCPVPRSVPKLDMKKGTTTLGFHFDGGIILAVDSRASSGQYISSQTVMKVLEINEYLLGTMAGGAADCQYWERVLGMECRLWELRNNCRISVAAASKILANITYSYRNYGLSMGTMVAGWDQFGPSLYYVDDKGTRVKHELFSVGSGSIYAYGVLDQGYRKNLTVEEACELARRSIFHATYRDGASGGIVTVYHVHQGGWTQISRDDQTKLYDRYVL
In words: Trypanosoma cruzi proteasome chymotrypsin-like activity (TcProtChymo) assay. Also: in the data most compounds retested in dose-response had high values. The note with it: 9.37 µM. The class given is functional.

The species entered for assay [8] is Homo sapiens. In words: To identify inhibition of the IFN signalling (Jak-Stat) pathway via expression of an eGFP reporter gene under the control of an IFN-stimulated response element (ISRE) containing MxA promoter. The class given is functional. The note with it: 30 µM. On the technique in general: Reporter assays use an easily measured gene product as a stand-in for the process of interest.

Assay [9] concerns the target T4, Tyrosyl-tRNA synthetase, putative (Trypanosoma cruzi (strain CL Brener)) (UniProt Q4DSP6).
T4 sequence (whole entry): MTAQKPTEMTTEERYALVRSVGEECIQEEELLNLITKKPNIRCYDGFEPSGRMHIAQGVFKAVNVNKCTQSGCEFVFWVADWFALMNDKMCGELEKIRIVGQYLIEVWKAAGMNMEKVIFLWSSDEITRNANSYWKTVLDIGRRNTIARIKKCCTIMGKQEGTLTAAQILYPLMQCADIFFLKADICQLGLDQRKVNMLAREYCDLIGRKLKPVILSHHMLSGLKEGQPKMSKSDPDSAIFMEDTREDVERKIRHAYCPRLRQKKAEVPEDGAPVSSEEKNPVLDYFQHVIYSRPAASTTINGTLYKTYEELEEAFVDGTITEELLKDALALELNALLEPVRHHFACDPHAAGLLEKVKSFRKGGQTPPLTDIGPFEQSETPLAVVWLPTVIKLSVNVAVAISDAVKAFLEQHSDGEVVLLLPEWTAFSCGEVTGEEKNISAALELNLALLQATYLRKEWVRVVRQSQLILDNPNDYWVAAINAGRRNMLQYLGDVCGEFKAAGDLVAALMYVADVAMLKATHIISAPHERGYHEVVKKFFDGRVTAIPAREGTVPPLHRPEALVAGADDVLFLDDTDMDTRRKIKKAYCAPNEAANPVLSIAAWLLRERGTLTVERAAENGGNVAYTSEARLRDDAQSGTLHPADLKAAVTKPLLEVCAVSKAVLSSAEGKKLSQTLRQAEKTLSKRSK
Put plainly: Trypanosoma cruzi tyrosyl tRNA synthetase (TcYRS) _High Tyrosine SOP. Also: in the data most compounds retested in dose-response had high values. The class given is functional. The settings on record: 30 µM.

Assay [10] deals with T4, Tyrosyl-tRNA synthetase, putative (Trypanosoma cruzi (strain CL Brener)). In words: Trypanosoma cruzi tyrosyl tRNA synthetase (TcYRS) SOP. The settings on record: 30 µM. It is filed as functional.
In assay [11] the target is Chromo domain-containing protein 1 (Saccharomyces cerevisiae (strain ATCC 204508 / S288c) (Baker's yeast)) (UniProt P32657). In words: ScCHD-1 Enzyme Inhibition Assay. Also: in the data most compounds retested in dose-response had high values. The class given is functional. The settings on record: 30 µM.
Chromo domain-containing protein 1 (Saccharomyces cerevisiae (strain ATCC 204508 / S288c) (Baker's yeast)), sequence (P32657 whole entry, the tested form may be a part): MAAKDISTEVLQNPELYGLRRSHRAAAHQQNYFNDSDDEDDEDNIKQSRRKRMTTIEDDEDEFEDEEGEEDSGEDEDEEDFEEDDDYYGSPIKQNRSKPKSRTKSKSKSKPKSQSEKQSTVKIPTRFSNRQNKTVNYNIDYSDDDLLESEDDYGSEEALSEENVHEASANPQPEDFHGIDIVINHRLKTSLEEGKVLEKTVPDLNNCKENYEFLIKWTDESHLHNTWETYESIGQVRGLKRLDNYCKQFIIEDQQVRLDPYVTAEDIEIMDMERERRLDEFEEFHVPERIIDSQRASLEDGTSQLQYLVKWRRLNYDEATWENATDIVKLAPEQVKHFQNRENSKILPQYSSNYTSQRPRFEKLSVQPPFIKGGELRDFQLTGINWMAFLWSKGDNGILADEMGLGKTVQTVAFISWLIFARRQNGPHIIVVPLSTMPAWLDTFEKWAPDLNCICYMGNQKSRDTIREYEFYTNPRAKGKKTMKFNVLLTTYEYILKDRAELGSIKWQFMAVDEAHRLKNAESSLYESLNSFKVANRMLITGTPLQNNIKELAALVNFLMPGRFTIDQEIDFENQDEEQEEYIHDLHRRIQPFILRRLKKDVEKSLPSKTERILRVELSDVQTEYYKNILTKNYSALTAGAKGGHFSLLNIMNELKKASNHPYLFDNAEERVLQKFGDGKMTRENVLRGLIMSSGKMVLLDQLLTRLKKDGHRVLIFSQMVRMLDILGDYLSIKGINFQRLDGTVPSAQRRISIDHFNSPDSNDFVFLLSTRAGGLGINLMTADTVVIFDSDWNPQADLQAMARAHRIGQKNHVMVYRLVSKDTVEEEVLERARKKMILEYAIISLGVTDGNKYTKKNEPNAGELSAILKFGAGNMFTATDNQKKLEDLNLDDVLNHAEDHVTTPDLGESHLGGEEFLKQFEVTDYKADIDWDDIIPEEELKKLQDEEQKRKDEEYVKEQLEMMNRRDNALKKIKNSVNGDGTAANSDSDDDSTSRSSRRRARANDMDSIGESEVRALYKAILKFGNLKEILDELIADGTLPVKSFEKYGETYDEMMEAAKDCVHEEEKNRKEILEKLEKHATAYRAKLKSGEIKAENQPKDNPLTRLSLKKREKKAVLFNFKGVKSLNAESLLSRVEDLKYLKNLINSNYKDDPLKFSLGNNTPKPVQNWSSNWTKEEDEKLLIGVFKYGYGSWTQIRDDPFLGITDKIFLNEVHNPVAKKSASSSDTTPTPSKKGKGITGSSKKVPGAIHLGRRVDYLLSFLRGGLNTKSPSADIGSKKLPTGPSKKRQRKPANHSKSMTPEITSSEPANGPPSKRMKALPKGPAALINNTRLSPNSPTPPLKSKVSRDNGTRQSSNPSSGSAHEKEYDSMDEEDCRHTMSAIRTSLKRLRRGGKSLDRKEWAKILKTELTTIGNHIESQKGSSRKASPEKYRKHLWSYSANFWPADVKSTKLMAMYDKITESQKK

For some assays here: Results with a measured potency or affinity are listed apart.

Drawing on ChEMBL document CHEMBL3988442, “University of Dundee, Small-Polar-MMV Screening Library” (2021), this text covers Percent Effect for ten compounds.

Protein translocase subunit SecA (Escherichia coli (strain K12)), sequence (P10408 whole entry): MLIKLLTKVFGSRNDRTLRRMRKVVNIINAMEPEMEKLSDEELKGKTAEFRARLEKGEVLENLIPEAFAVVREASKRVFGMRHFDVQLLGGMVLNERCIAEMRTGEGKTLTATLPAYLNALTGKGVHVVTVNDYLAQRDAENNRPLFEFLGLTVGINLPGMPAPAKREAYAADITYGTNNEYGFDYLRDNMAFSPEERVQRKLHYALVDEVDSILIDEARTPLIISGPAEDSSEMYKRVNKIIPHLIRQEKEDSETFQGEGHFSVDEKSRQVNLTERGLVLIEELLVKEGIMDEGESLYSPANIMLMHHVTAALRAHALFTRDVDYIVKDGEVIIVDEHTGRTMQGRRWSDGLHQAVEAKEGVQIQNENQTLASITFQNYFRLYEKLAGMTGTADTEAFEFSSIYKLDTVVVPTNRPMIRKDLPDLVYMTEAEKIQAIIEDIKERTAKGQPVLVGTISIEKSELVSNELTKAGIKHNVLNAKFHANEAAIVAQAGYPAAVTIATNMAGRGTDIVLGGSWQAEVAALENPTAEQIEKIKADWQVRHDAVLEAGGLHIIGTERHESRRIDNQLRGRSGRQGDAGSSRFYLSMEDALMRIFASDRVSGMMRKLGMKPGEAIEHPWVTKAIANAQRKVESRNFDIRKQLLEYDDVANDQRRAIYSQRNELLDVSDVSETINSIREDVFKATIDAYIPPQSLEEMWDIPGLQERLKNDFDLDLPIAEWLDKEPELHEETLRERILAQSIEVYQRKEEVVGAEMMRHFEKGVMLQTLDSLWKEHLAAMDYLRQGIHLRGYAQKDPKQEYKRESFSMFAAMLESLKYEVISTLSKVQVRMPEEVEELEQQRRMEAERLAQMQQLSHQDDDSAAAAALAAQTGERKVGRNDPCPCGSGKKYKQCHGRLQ

As for `O=S(=O)(c1ccccc1)N1CCCN(CCCn2ccnc2)CC1`, the Percent Effect is -1.12% in assay [1]; 0% in assay [2]; -5.54% in assay [3]; 24.8% in [4]; 5.38% in [5]; -0.248% in assay [6]. In addition, the Percent Effect is 3.35% in [7]; -7.92% in [8]; 2.15% in assay [9]; 3.7% in assay [10]; -12.2% in assay [11].
As to `CCc1ncc2c(n1)CN(Cc1nc(-c3ccsc3)oc1C)CC2`, the Percent Effect in assay [1] is -6.04%; in assay [2], -18.4%; in assay [3], -33%; in [4], 12.2%; in assay [5] it was -1.77%; in [6], -0.719%. Besides, the Percent Effect in assay [7] is 9.73%; in assay [8], -1.35%; in assay [9], 19.2%; in assay [10], 16.1%; in assay [11], 2.49%.
Regarding `CN(Cc1ccco1)Cc1ccccc1CNC(=O)c1ccc[nH]1`, the Percent Effect in assay [1] was 0.847%; in assay [2], -10.8%; in assay [3] it was -0.911%; in assay [4] it was 10%; in [5], 2.32%; in [6], 14.3%. The Percent Effect in assay [7] was 9.31%; in assay [8], 19.5%; in [9] it was 3.7%; in assay [10], 12.2%; in assay [11], -4.76%.
`O=C(NCCc1c[nH]cn1)c1ccc2c(c1)C(=O)N(C1CC1)C2=O`: the Percent Effect in assay [1] is -0.201%; in [2], 1.33%; in [3], 5.05%; in [4] it was 2.3%; in assay [5] it was -8.64%; in [6], 0.176%. Further, the Percent Effect in assay [7] was 11.7%; in assay [8] it was -8.34%; in [9], 6.35%; in assay [10], 7.69%; in assay [11] it was -4.66%.
As to `COc1ccc(C2CCCN2S(=O)(=O)N(C)CC(C)C)cc1` (stereo not given), the Percent Effect in [1] is -1.74%; in assay [2], -6.94%; in [3], 6.36%; in assay [4], -0.345%; in assay [5], -2.62%; in assay [6] it was -3.97%. The Percent Effect was 5.61% in [7]; -1.6% in assay [8]; -5.26% in assay [9]; -10.3% in assay [10]; -2.11% in [11].
For `Cc1nc(CN2C(=O)CCC23CCN(c2ncccn2)CC3)cs1`, the Percent Effect is -1.55% in assay [1]; 16% in assay [2]; -2.28% in assay [3]; 4.1% in assay [4]; 5.02% in [5]; -54.7% in assay [6]. For the same compound, the Percent Effect in assay [7] is 19.3%; in [8], -8.11%; in [9], 5.21%; in assay [10], 5%; in assay [11], -8.28%.
For `Cc1ccc(C(O)CNC(=O)NCc2nc(C)cs2)cc1` (stereo not given), the Percent Effect is -1.18% in [1]; 5.41% in assay [2]; 2.46% in assay [3]; 3.69% in assay [4]; -6.56% in assay [5]; 1.43% in assay [6]. The Percent Effect in assay [7] was 12.9%; in [8], 5.94%; in [9], 2.65%; in assay [10] it was 12.2%; in assay [11], -3.85%.
With `CC(C)c1ccc(OCCC(=O)N2CCC(CC(N)=O)CC2)cc1`, the Percent Effect in [1] is -3.21%; in assay [2], 5.26%; in assay [3] it was 5.06%; in assay [4], 6.24%; in assay [5] it was 6.58%; in assay [6], -2.68%. The Percent Effect in assay [7] is 11%; in assay [8] it was 5.75%; in assay [9] it was 4.41%; in assay [10], 12.2%; in assay [11] it was -9.8%.
For the compound `CN1CC2(COCCN(C(=O)c3ccco3)C2)OCC1=O` (stereo not given), the Percent Effect in [1] is -5.81%; in assay [2] it was 2.67%; in assay [3] it was -0.919%; in assay [4], -3.45%; in assay [5], -5.99%; in assay [6], -55.4%. For the same compound, the Percent Effect in assay [7] was 0.513%; in [8], -7.28%; in [9] it was -3.12%; in assay [10], -2.5%; in [11] it was -2.77%.
As for `O=C(NCCCOCC1CC1)Nc1cccnc1N1CCOCC1`, the Percent Effect in assay [1] was -3.08%; in [2], 2.7%; in assay [3], -5.79%; in [4], 0.4%; in assay [5] it was -5.27%; in assay [6], -1.67%. The Percent Effect in assay [7] is 21.1%; in [8], 10.8%; in assay [9], -21.8%; in assay [10] it was 3.66%; in assay [11], 14.9%.
